Bioassay records (PubChem)
Compounds with a hit are over-represented: about 17% of the library has one in this group of screens.
TDP1 cell noCPT: qHTS for Inhibitors of human tyrosyl-DNA phosphodiesterase 1 (TDP1): qHTS in cells in absence of CPT; Potency, µM (top dose mostly 46.2 µM), for the others: at the top dose activity change, negative = growth inhibition, usual class: inhibitors; DT40 Tdp1-/- hTDP1 cells, no CPT, ATP luminescence, 48 h; hit rate 15% among 420,000; further: on the % scale 0 is the no-effect control and ±100 the full control effect; nearly all actives have a fitted effect of over 55% in size
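Stably hTDP1-transfected Tdp1-null chicken DT40 cells were treated with library compounds minus camptothecin and grown for at least 48 hr at 37 °C, after which cellular ATP was quantified by luminescence.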
TDP1 cell CPT: DT40-hTDP1 cell growth loss with CPT | chicken DT40 Tdp1-/-;hTDP1 cells + 20 nM CPT, ATP luminescence, 48 h | Potency, µM (top dose mostly 46.2 µM), without a hit: at the top dose activity change, negative = growth inhibition, actives largely listed as inhibitors | hit rate 12% among 420,000 | AID 686979; further: on the % scale 0 is the no-effect control and ±100 the full control effect; nearly all actives have a fitted effect of over 55% in size
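Cell growth measured by CellTiter-Glo luminescence after a minimum 48 h, 37 C compound exposure with 20 nM CPT in Tdp1-knockout DT40 cells stably expressing hTDP1, seeded 400/well; qHTS titration format.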
ClpP mod: qHTS Assay for Activators of ClpP. Potency, µM (highest dose often 57.5 µM), for the others: at the highest dose activity change, negative = active. purified B. subtilis ClpP, FRET peptide cleavage, 20 min. AID 651965, 2013. hit rate 1.9% among 340,000. ATP-dependent Clp protease proteolytic subunit (Bacillus subtilis (strain 168)), P80244; active means well fitted falling curve with a large enough effect; inconclusive means small, poorly fitted or top-dose-only effect; inactive means no such curve, though single readings can be large or run the other way; further: the source files actives as falling curves though it sought activators and does not explain the sign; nearly all actives have a fitted effect of over 65% in size
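Purified B. subtilis ClpP, 10 microg/mL final in Tris/HCl pH8 with KCl, BSA, glycerol and Tween-20, cleaved an Abz/nitrotyrosine-quenched decapeptide. Fluorescence (ex 320, em 430) was read at 0 and 20 min at room temperature. Delta was normalized to 5.8 microM ADEP and DMSO/no-enzyme controls.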
TDP1 inh: TDP1 (human) enzyme inhibition. recombinant TDP1, AlphaScreen DNA substrate cleavage. Q9NUW8. hit rate 0.28% among 350,000. Potency, µM (titrated, usually from 130 µM), without a hit: top-dose activity change, negative = inhibition, most hits filed as inhibitors; further: on the % scale 0 is the no-effect control and ±100 the full control effect; nearly all actives have a fitted effect of over 40% in size
Target sequence (Q9NUW8 whole entry, looked up): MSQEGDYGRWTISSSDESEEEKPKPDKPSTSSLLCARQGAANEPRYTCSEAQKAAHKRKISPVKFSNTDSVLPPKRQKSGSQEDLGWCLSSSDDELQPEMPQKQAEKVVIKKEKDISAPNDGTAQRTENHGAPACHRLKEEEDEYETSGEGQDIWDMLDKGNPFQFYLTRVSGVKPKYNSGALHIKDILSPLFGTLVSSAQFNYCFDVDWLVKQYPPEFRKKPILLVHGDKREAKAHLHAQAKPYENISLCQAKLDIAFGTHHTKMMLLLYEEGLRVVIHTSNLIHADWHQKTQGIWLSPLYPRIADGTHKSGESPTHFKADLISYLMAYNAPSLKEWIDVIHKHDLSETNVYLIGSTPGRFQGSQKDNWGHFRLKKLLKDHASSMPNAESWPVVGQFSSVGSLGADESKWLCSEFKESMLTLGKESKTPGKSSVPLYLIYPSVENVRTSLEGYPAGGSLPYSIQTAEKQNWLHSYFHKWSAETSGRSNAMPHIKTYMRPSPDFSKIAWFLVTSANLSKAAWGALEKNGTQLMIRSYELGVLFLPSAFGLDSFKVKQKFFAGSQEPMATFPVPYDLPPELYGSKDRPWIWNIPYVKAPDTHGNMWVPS
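Recombinant human Tdp1 (E. coli-expressed, 1 nM final) preincubated with compounds 15 min at room temperature, then 5'-biotin/3'-phosphotyrosine-FITC DNA substrate (15 nM final) added for 5 min. AlphaScreen beads (10 ug/ml final) added 10 min; cleavage lowers signal.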
Active calls of the source: *; [ ] = another dose, or the depositor's remark. Unless noted, the call rests on the fitted dose curve; in most records, active means well fitted curve in the direction sought with a large enough effect; inconclusive means small, poorly fitted or top-dose-only effect, or another doubt; inactive means no such curve, though single readings can be large; an effect the other way counts as inactive or inconclusive. Potency means the concentration at half of the fitted maximal effect.

Screening COc1ccc(/C=C/C(=O)c2ccc3ccccc3c2O)cc1CN1CCOCC1 returned TDP1 cell noCPT 18.4µM*, TDP1 cell CPT inconclusive, ClpP mod 1.3% and TDP1 inh 8.2%.
COc1cccc(-c2csc(N3CCN(CC(=O)NNC(=O)c4ccc(Br)cc4)CC3)n2)c1 was read as TDP1 cell noCPT 16.4µM*, TDP1 cell CPT inconclusive, ClpP mod -3.0% and TDP1 inh 2.6%.
Screening Cc1cc(C(C)(C)C)cc(CN2CCN(S(=O)(=O)c3cccs3)CC2)c1O returned TDP1 cell noCPT 0.184µM*, TDP1 cell CPT -6.5% and ClpP mod -5.9%.
CSc1ncc(C(=O)Nc2c(C)cccc2C)c(-c2ccccc2)n1 was read as TDP1 cell noCPT -15.2%, TDP1 cell CPT -10.8%, ClpP mod -3.1% and TDP1 inh 0.0%.
For CC1CC(C)CN(CC(O)COCc2ccccc2F)C1 (stereo unspecified) the results were TDP1 cell noCPT -1.9%, TDP1 cell CPT 0.8% and ClpP mod 2.4%.
For COC(=O)Cc1ccc(NC(=S)NCc2ccccc2Cl)cc1 the results were TDP1 cell noCPT -36.8%, TDP1 cell CPT inconclusive, ClpP mod 1.7% and TDP1 inh 2.7%.
Screening CN(C)C(=O)c1cccc(-c2cnc3c(NC=O)cc(-c4ccccc4F)cn23)c1 returned TDP1 cell noCPT 18.4µM*, TDP1 cell CPT inconclusive and ClpP mod -21.6%.
CCCn1c2ccccc2c2cnn(CC(=O)N(Cc3ccccc3)C(C)C)c(=O)c21 was read as TDP1 cell noCPT 18.4µM*, TDP1 cell CPT 23.1µM*, ClpP mod inconclusive and TDP1 inh 1.2%.
`COc1ccc(-c2nc3ccccc3c(=O)n2N)cc1` gave TDP1 cell noCPT -23.2%, TDP1 cell CPT -2.7%, ClpP mod -2.4% and TDP1 inh 1.9%.
For N#Cc1c(C(F)(F)F)cc(-c2cccs2)nc1SCC(=O)Nc1ccc(F)cc1 the results were TDP1 cell noCPT inconclusive, TDP1 cell CPT inconclusive, ClpP mod 4.4% and TDP1 inh -0.4%[12.3 µM].
For Cc1ccc(N=C2NC(=O)/C(=C/c3cccn3C)S2)cc1 the results were TDP1 cell noCPT 4.61µM*, TDP1 cell CPT 6.51µM*, ClpP mod 0.2% and TDP1 inh 6.0%.
`COc1cc(NC(=O)c2cc3ccccc3o2)ccc1NC(=O)c1ccco1` gave TDP1 cell noCPT -28.4%, TDP1 cell CPT -3.8% and TDP1 inh 3.1%.
Cc1ccc(S(=O)(=O)c2nc(S(C)(=O)=O)sc2N2CCC(C)CC2)cc1 was read as TDP1 cell noCPT 14.6µM*, TDP1 cell CPT 14.6µM*, ClpP mod 1.1% and TDP1 inh 0.5%.
`Oc1c(C(c2ccccc2)N2CCCCC2)ccc2ccccc12` (stereo unspecified) gave TDP1 cell noCPT inconclusive, TDP1 cell CPT 18.4µM* and ClpP mod 0.5%.
`CCC(=O)Nc1nc2ccc(NC(=O)c3cc(OC)c(OC)c(OC)c3)cc2s1` gave TDP1 cell noCPT 20.6µM*, TDP1 cell CPT inconclusive, ClpP mod -2.4% and TDP1 inh 5.7%.
CC(C)C1OC2(C)OC(=N)C1(C#N)C(C#N)(C#N)C2c1ccccc1 (stereo unspecified) was read as TDP1 cell noCPT inconclusive, TDP1 cell CPT inconclusive, ClpP mod 0.9% and TDP1 inh 0.0%.
CC(=O)Oc1ccc(C23c4ccccc4C2(OC(C)=O)c2cc(OC(C)=O)ccc23)cc1 (stereo unspecified) was read as TDP1 cell noCPT inconclusive and TDP1 cell CPT 23.1µM*.
CC(=O)CCC(=O)N1CCC(n2c(C3CCCO3)nc3cc(C(F)(F)F)ccc32)CC1 (stereo unspecified) was read as TDP1 cell noCPT -1.5% and TDP1 cell CPT -8.3%[9.04 µM].
COc1cccc2cc(C(=O)C3=C(O)C(=O)N(c4cc(C)on4)C3c3cccs3)oc12 (stereo unspecified) was read as TDP1 cell noCPT inconclusive, TDP1 cell CPT inconclusive, ClpP mod -2.0% and TDP1 inh 7.5%.
Screening COc1ccc(NC(=O)c2ccco2)cc1NC(=O)COc1ccccc1Cl returned TDP1 cell noCPT inconclusive, TDP1 cell CPT 6.51µM*, ClpP mod 4.3% and TDP1 inh 3.2%.
For CCCCNC(=O)C(NC(=O)c1cccnc1)C(=O)c1ccccc1 (stereo unspecified) the results were TDP1 cell noCPT 9.8%, TDP1 cell CPT -0.9% and ClpP mod -1.1%.
Screening CCCc1nc2ccc(C(=O)OC)cn2c1Cc1ccc(C)cc1 returned TDP1 cell noCPT 23.1µM*, TDP1 cell CPT 18.4µM* and ClpP mod -22.2%.
For O=C(CSc1ccsc1[N+](=O)[O-])Nc1cc(F)ccc1F the results were TDP1 cell noCPT inconclusive, TDP1 cell CPT -3.6%, ClpP mod -0.1% and TDP1 inh -7.5%.
Cc1nn(-c2ccccc2)c2sc(C(=O)Nc3ccc(Br)cc3)cc12 was read as TDP1 cell noCPT 16.4µM*, TDP1 cell CPT inconclusive and ClpP mod -3.6%.
Screening CC(=O)c1ccccc1S(=O)(=O)N1CCN(c2nc(-c3cccs3)nc3ccccc23)CC1 returned TDP1 cell noCPT 7.08µM*, TDP1 cell CPT 8.91µM*, ClpP mod inconclusive and TDP1 inh 3.1%.
For C[C@H](O)[C@@H]1C(=O)N2CCc3c([nH]c4ccccc34)[C@@H]2C[C@@H]1N(C)C(=O)Nc1cccc2ccccc12 the results were TDP1 cell noCPT inconclusive, TDP1 cell CPT inconclusive and ClpP mod 4.8%.
Screening CCOC(=O)c1cc(C)n(-c2ccccc2)c1C returned TDP1 cell noCPT -12.8%, TDP1 cell CPT 3.8% and TDP1 inh 2.5%.
